A selection: hits, their analogues and other compounds. The true share with any hit is near 9.8%.
HTT aggregate – qHTS Multiplex Assay to Identify Dual Action Probes in a Cell Model of Huntington: Aggregate Formation (GFP). PC12 HttQ103-GFP aggregates, Acumen cytometry, 40 h. Potency, µM (top dose mostly 46.1 µM), for inactives: top-dose activity change, negative = inhibition, most hits filed as inhibitors. actives 1.1% (n = 220,000). AID 1688, 2009; active = well fitted curve in the direction sought with a large enough effect; inconclusive = small, poorly fitted or top-dose-only effect, or another doubt; inactive = no such curve, though single readings can be large; an effect the other way counts as inactive or inconclusive; also: potency is read from the fitted curve at half-maximal effect; % is scaled to controls: 0 for no effect and ±100 for the full control effect; nearly all actives have a fitted effect of over 60% in size
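Read-out: GFP aggregate count by laser scanning cytometer (488 nm excitation, 500-530 nm emission, 1–25 µm objects >6 SD above background). Cells: PC12, inducible HTTex1-Q103-GFP, 100 nM tebufenozide; compounds titrated.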
ALDH1A1 inh – qHTS Assay for Inhibitors of Aldehyde Dehydrogenase 1 (ALDH1A1); Aldehyde dehydrogenase 1A1 (Homo sapiens), P00352; Purified ALDH1A1, NADH fluorescence, propionaldehyde substrate; Potency, µM (doses to about 75.3 µM), without a hit: at the highest dose activity, negative = inhibition, hits mostly inhibitors; actives 7.3% (n = 220,000);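 also: potency is read from the fitted curve at half-maximal effect; plate controls were no enzyme wells and a reference inhibitor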
Target sequence (P00352 whole entry, looked up): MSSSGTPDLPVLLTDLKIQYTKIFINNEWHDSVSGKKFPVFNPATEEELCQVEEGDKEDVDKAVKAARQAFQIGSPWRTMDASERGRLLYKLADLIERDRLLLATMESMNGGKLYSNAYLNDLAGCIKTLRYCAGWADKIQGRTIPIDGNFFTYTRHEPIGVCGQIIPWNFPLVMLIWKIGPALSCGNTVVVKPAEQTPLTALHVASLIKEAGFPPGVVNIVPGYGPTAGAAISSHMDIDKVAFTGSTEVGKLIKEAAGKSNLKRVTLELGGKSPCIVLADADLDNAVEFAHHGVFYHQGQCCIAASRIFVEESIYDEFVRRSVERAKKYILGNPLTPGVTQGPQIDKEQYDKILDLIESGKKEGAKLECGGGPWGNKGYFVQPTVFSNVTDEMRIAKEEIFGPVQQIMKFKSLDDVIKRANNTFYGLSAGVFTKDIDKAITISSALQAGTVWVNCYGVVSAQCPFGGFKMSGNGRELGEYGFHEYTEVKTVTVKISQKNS
HPGD block – qHTS Assay for Inhibitors of HPGD (15-Hydroxyprostaglandin Dehydrogenase); 15-hydroxyprostaglandin dehydrogenase [NAD(+)] (Homo sapiens), P15428; Potency, µM, without a hit: at the highest dose activity change, negative = inhibition, most hits filed as inhibitors; actives 4.3% (n = 150,000); purified HPGD, NADH fluorescence kinetic, PGE2 substrate; also: potency is read from the fitted curve at half-maximal effect; % is scaled to controls: 0 for no effect and ±100 for the full control effect
Target sequence (P15428 whole entry, looked up): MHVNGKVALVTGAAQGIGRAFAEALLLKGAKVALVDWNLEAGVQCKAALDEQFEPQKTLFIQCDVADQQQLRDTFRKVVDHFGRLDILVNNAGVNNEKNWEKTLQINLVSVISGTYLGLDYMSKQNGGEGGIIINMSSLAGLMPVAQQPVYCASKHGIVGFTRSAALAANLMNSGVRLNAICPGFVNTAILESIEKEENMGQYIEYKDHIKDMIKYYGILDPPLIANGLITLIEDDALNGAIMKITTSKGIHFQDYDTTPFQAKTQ
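20 nM HPGD preincubated 15 min at room temperature with compound in 50 mM Tris-HCl pH 8, 0.01% Tween 20. Started with 1 mM NAD+ and 30 uM prostaglandin E2; NADH fluorescence (360/450 nm) read 5 times over 30-s intervals, last minus first.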
CBFb-RUNX1 inh – qHTS Assay for Compounds Blocking the Interaction Between CBF-beta and RUNX1 for the Treatment of Acute Myeloid Leukemia | AID 1477, 2009 | Potency, µM (series often up to 59.8 µM), for inactives: top-dose activity, negative = inhibition, hits mostly inhibitors | Runt-related transcription factor 1 (Homo sapiens) + Core-binding factor subunit beta … | 230,000 tested, under 10 active | AlphaScreen CBFb-His/RUNX1-biotin binding, biochemical; active = well fitted curve in the direction sought with a large enough effect; inconclusive = small, poorly fitted or top-dose-only effect, or another doubt; inactive = no such curve, though single readings can be large; an effect the other way counts as inactive or inconclusive; also: % of control where 0% means no effect
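Interaction loss through any mechanism counts as activity. Pre-formed complex of His-CBF-beta and biotin-RUNX1 (30 nM apiece) is incubated with compound 15 min, then with 50 ng nickel and 50 ng streptavidin beads for 90 min before AlphaScreen detection.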
HTT ATP protect – qHTS Multiplex Assay to Identify Dual Action Probes in a Cell Model of Huntington: Cytoprotection (ATP) | PC12 HTT-Q103 induced, cytoprotection, ATP luminescence, 40 h | Potency, µM (doses to about 56.4 µM), inactives show cytoprotection (ATP increase), actives largely listed as activators | actives 0.14% (n = 230,000) | AID 1471, 2008; active = well fitted curve in the direction sought with a large enough effect; inconclusive = small, poorly fitted or top-dose-only effect, or another doubt; inactive = no such curve, though single readings can be large; an effect the other way counts as inactive or inconclusive; also: potency is read from the fitted curve at half-maximal effect; % of control where 0% means no effect; nearly all actives have a fitted effect of over 45% in size
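ATP quantification (ATPlite) reports survival of PC12 cells in which tebufenozide, 100 nM final, switches on Htt exon 1 with 103 glutamines linked to GFP; compounds are titrated.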
JMJD2E inh – qHTS Assay for Inhibitors of Human Jumonji Domain Containing 2E (JMJD2E). Lysine-specific demethylase 4E (Homo sapiens), B2RXH2. JMJD2E catalytic domain, FDH-coupled NADH fluorescence (FDH is formaldehyde dehydrogenase). Potency, µM (highest dose often 57.1 µM), for the others: top-dose activity change, negative = inhibition, most hits filed as inhibitors. actives 1.6% (n = 230,000). AID 2147, 2009;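 also: potency is read from the fitted curve at half-maximal effect; 0% = wells with enzyme and -100% = buffer wells without enzyme; nearly all actives have a fitted effect of over 50% in size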
An asterisk follows results filed as active; [ ] = remark or other dose. Unless noted, calls follow the shape of the dose curve; as a rule, active = well fitted inhibition curve with a large enough effect (not every such curve was filed as active); inconclusive = small, poorly fitted or top-dose-only effect, or another doubt; inactive = no such curve, though single readings can be large or run the other way.

How did Cc1ccccc1CSCCNC(=O)CCSc1ccccc1 do in these assays?
HTT aggregate: 7%; ALDH1A1 inh: 7.1µM*; HPGD block: 10µM*; CBFb-RUNX1 inh: 4%; HTT ATP protect: 17%; JMJD2E inh: 5%

How did COc1cc2ncnc(NCc3cccc(Cl)c3)c2cc1OC do in these assays?
HTT aggregate: 14µM*; ALDH1A1 inh: -3%; CBFb-RUNX1 inh: 9%; HTT ATP protect: -77%; JMJD2E inh: -25%

Results for Cc1ccc(S(=O)(=O)N(C)C)cc1NC(=O)c1cccnc1Oc1ccccc1 ?
HTT aggregate: 13%[9.22 µM]; ALDH1A1 inh: 28µM*; CBFb-RUNX1 inh: -1%; HTT ATP protect: 4%[10 µM]; JMJD2E inh: inconclusive

What do the screens show for `CCn1cc(C(=O)N2CCN(c3cccc(C)c3C)CC2)c(=O)c2ccc(C)nc21`?
HTT aggregate: 29%[9.22 µM]; CBFb-RUNX1 inh: 15%; HTT ATP protect: -11%[10 µM]; JMJD2E inh: 1%

Results for COC(=O)c1ccc(NC(=O)CN2CCN(c3ccc(Cl)cc3)CC2)cc1 ?
HTT aggregate: -4%; ALDH1A1 inh: 22µM*; HPGD block: -28%; CBFb-RUNX1 inh: 21%; HTT ATP protect: 11%[10 µM]; JMJD2E inh: 4%

How did Cc1ccccc1C(=O)Nc1cccc(-c2ccc3nncn3n2)c1 do in these assays?
HTT aggregate: 3%; ALDH1A1 inh: 14µM*; CBFb-RUNX1 inh: 2%; HTT ATP protect: -43%; JMJD2E inh: -10%

How did COC(=O)C1=NNC2C(=O)N(c3ccc(C)cc3)C(=O)C12 (centres undefined) do in these assays?
HTT aggregate: -8%; ALDH1A1 inh: 2%; CBFb-RUNX1 inh: -5%; HTT ATP protect: 8%[10 µM]; JMJD2E inh: -1%

Results for CCN(CC)C(=O)CSc1nc2c(sc(=S)n2CC)c(=O)n1-c1ccccc1 ?
HTT aggregate: -14%; ALDH1A1 inh: inconclusive; HPGD block: -4%; CBFb-RUNX1 inh: -2%; HTT ATP protect: -14%[10 µM]; JMJD2E inh: -9%

What do the screens show for `CCOC(=O)N1CCN(c2ccc(C(C)=O)cc2F)CC1C` (centres undefined)?
HTT aggregate: -19%; ALDH1A1 inh: -3%; CBFb-RUNX1 inh: 12%; JMJD2E inh: -5%

What do the screens show for `O=[N+]([O-])c1cccc2c(Cl)ccnc12`?
HTT aggregate: -23%[9.22 µM]; ALDH1A1 inh: inconclusive; CBFb-RUNX1 inh: 3%; HTT ATP protect: inconclusive; JMJD2E inh: inconclusive

What do the screens show for `O=c1oc2ccccc2c(NCCO)c1[N+](=O)[O-]`?
HTT aggregate: 9%; ALDH1A1 inh: 6%; CBFb-RUNX1 inh: -18%; HTT ATP protect: 11%[10 µM]; JMJD2E inh: 9%

What do the screens show for `CC(C)C[C@@H](CC(=O)N[C@@H](CCC(=O)O)CC(=O)O)NC(=O)[C@@H]1CNCC[C@H]1NC(=O)C[C@H](CCCN)NC(=O)C[C@H](Cc1ccccc1)NC(=O)[C@@H]1CNCC[C@H]1N`?
ALDH1A1 inh: -7%; HPGD block: -11%; CBFb-RUNX1 inh: inconclusive; HTT ATP protect: -14%[1.9 µM]; JMJD2E inh: -15%

What do the screens show for `Cc1ccccc1S(=O)(=O)c1c(C)cc(C)n(CC(C)C)c1=O`?
HTT aggregate: -15%; ALDH1A1 inh: 7.9µM*; HPGD block: -4%; CBFb-RUNX1 inh: 12%; HTT ATP protect: 5%[10 µM]; JMJD2E inh: 2%

How did COc1ccc(N2CCN(c3ncnc4c3[nH]c3ccccc34)CC2)cc1 do in these assays?
HTT aggregate: inconclusive; ALDH1A1 inh: 0%; HPGD block: -6%; CBFb-RUNX1 inh: -9%; HTT ATP protect: -46%; JMJD2E inh: -2%

What do the screens show for `COc1ccc(-c2noc(CCC(=O)NCC3CCCO3)n2)cc1` (centres undefined)?
HTT aggregate: 5%[9.22 µM]; CBFb-RUNX1 inh: 0%; HTT ATP protect: 2%[10 µM]; JMJD2E inh: 1%

Results for Brc1ccc(C2=CC(c3ccco3)n3nnnc3N2)cc1 (centres undefined) ?
HTT aggregate: -13%[9.22 µM]; CBFb-RUNX1 inh: -1%; HTT ATP protect: -4%[10 µM]; JMJD2E inh: 0%

What do the screens show for `COc1cc(C(c2c(C)[nH][nH]c2=O)c2c(C)[nH][nH]c2=O)ccc1OC(C)C`?
HTT aggregate: 9%; ALDH1A1 inh: 14µM*; HPGD block: inconclusive; CBFb-RUNX1 inh: -8%; HTT ATP protect: -3%[10 µM]; JMJD2E inh: -11%

Results for Cc1ccccc1S(=O)(=O)Cc1ccc(C(=O)NCc2ccc(F)cc2)o1 ?
HTT aggregate: -20%; ALDH1A1 inh: -6%; CBFb-RUNX1 inh: 3%; HTT ATP protect: -38%; JMJD2E inh: -1%

How did Cc1nn(-c2ccccc2)c2c1C(c1ccc([N+](=O)[O-])cc1)C(C#N)=C(N)O2 (centres undefined) do in these assays?
HTT aggregate: -18%[9.22 µM]; ALDH1A1 inh: 14µM*; CBFb-RUNX1 inh: -25%; HTT ATP protect: 2%[10 µM]; JMJD2E inh: 18µM*

How did CCn1c(SCC(=O)Nc2cc(C)nn2-c2ccccc2)nnc1-c1cccs1 do in these assays?
HTT aggregate: -8%[9.22 µM]; CBFb-RUNX1 inh: 0%; HTT ATP protect: 5%[10 µM]; JMJD2E inh: -2%

Results for CC(C)NC(=O)/C(C#N)=C/c1cccc(NC(=O)c2ccccc2Cl)c1 ?
HTT aggregate: 25%; ALDH1A1 inh: 14µM*; HPGD block: -23%; CBFb-RUNX1 inh: 13%; HTT ATP protect: 20%[10 µM]; JMJD2E inh: -27%

Results for CN(C)c1ccc(N=Cc2ccco2)cc1 ?
HTT aggregate: 1%[9.22 µM]; ALDH1A1 inh: 5µM*; HPGD block: -29%; CBFb-RUNX1 inh: 2%; HTT ATP protect: -19%; JMJD2E inh: 8%

What do the screens show for `CCCCCCc1c(O)nc(SCCN(C)C)[nH]c1=O`?
HTT aggregate: 13%[9.22 µM]; CBFb-RUNX1 inh: 2%; HTT ATP protect: -6%[10 µM]; JMJD2E inh: 2%

How did O=C(CSc1c(F)c(F)cc(F)c1F)Nc1ccc(C2SCCS2)cc1 do in these assays?
HTT aggregate: 4%[9.22 µM]; CBFb-RUNX1 inh: 5%; HTT ATP protect: 2%[10 µM]; JMJD2E inh: -2%

How did O=C(COC(=O)Cc1cn2ccsc2n1)NCc1ccc2c(c1)OCO2 do in these assays?
HTT aggregate: -3%; ALDH1A1 inh: inconclusive; HPGD block: 14µM*; CBFb-RUNX1 inh: -9%; HTT ATP protect: 11%[10 µM]; JMJD2E inh: -2%

What do the screens show for `CN(C)N1C(N)=C(C#N)C(c2cccs2)C2=C1CC(C)(C)CC2=O` (centres undefined)?
HTT aggregate: 15%; ALDH1A1 inh: 10µM*; CBFb-RUNX1 inh: -6%; HTT ATP protect: inconclusive; JMJD2E inh: -22%

What do the screens show for `COc1cc(-c2cc(=O)c3ccccc3o2)ccc1O`?
HTT aggregate: 7%; ALDH1A1 inh: -4%; HPGD block: 35µM*; CBFb-RUNX1 inh: 15%[21.7 µM]; HTT ATP protect: -24%[1.9 µM]; JMJD2E inh: inconclusive

What do the screens show for `COc1cc([N+](=O)[O-])cc(/C=N/NC(=O)CSc2nnc(-c3ccccc3)n2C)c1O`?
HTT aggregate: -18%[9.22 µM]; CBFb-RUNX1 inh: 5%; HTT ATP protect: -13%[10 µM]; JMJD2E inh: 20µM*

Screening data as filed in PubChem BioAssay.
